In the supplement of paper PMC13380429:

Test system: Vero E6 infected with SARS-CoV-2
Test: inhibition of SARS-CoV-2 cytopathic effect; higher = more antiviral protection, active = above 15
Settings: 48 h

Measured: inhibition of SARS-CoV-2 cytopathic effect

CCOCC(O)COc1ccc(NC(=O)CC[S+](C)C)cc1 (stereo not given) [suplatast]
inactive: 1 nM 2.01% | 8.33 nM -0.4% | 100 nM -0.49% | 833.33 nM 0.97% | 10000 nM 0.31%

C[C@@H](CN(C)C)CN1c2ccccc2Sc2ccccc21 (racemic) [alimemazine]
inactive: 1 nM -2.63% | 8.33 nM -3.15% | 100 nM -1.76% | 833.33 nM -0.79% | 10000 nM -0.47%

O=C(c1ccccc1)C(O)c1ccccc1 (stereo not given) [benzoin]
inactive: 1 nM 0.3% | 8.33 nM 0.27% | 100 nM -1.79% | 833.33 nM 1.45% | 10000 nM 0.76%

Cn1nc(-c2cccc(F)c2)n(C)c1=S [suritozole]
inactive: 1 nM 3.45% | 8.33 nM 1.68% | 100 nM 1.49% | 833.33 nM 1.52% | 10000 nM 1.85%

Clc1ccccc1C(c1ccccc1)(c1ccccc1)n1ccnc1 [clotrimazole]
inactive: 1 nM -0.06% | 8.33 nM -0.06% | 100 nM -0.28% | 833.33 nM 0.61% | 10000 nM 2.73%

O=[N+]([O-])c1ccc2c(c1)S(=O)(=O)C=C2 [stattic]
inactive: 1 nM -2.62% | 8.33 nM -2.1% | 100 nM -5.02% | 833.33 nM 5.41% | 10000 nM -2.07%

N=C(C[C@@H](O)COc1ccccc1-c1ccccc1)N1CCCCC1
inactive: 1 nM -5.21% | 8.33 nM -4.99% | 100 nM 0.04% | 833.33 nM -2.13% | 10000 nM -2.77%
